Molecules are shown by their SMILES. The whole screen tested about 48,000 compounds, of which about 13,000 (27%) showed an effect of 50% or more. This is one part of the list.

The experiment deals with Wolbachia pipientis. The experiment in a line: Anti-Wolbachia Cell-Based Screen. In kind it is functional. Details: scale not given: in the data most compounds retested in dose-response had high values. The conditions noted are these: 5 µM.
Take `CSc1ccc(C(=O)N2CCCC(Nc3ccc(F)cc3)C2)cc1` (stereo not given): the “Percent Effect” value is on record as -32.55%.

`CN1N=C(C(=O)NCc2ccc3c(c2)CCCN3C)CCC1=O`: the “Percent Effect” value is 13.95%. Next, `Fc1cnc(N2CC[C@@H]3O[C@@H](COCc4ccccn4)CC[C@@H]32)nc1.O=C(O)C(F)(F)F.O=C(O)C(F)(F)F`: -20.87%; `Cc1nnc(CSc2n[nH]c(-c3ccccn3)n2)o1`: 3.251%; `O=C(Nc1cc(C(F)(F)F)c[nH]c1=O)C1CCCNC1` (stereo not given): 107.9%. In the case of `COC(=O)c1ccc(Cl)c(CN(C)Cc2ncnn2C)c1` it was -12.36%; in that of `CN1CCC(N2CC[C@H](c3nc4ccc(C(F)(F)F)cc4[nH]3)C2)CC1`, -1.878%. In the case of `O=C1NCCCc2[nH]c(-c3nc(C4CC4)no3)nc21` it was -6.286%.

As for `CC(C)N(C)[C@@H]1CCN(Cc2nccs2)[C@H]1Cc1ccncc1.O=C(O)C(F)(F)F.O=C(O)C(F)(F)F.O=C(O)C(F)(F)F`, the “Percent Effect” value is reported as -17.48%. `Cc1cc(C)n(-c2cncc(N3CCN(C(=O)CN(C)C)CC3)n2)n1`: the “Percent Effect” value is listed as -21.39%. For `O=C(C1CCCO1)N1CCCn2c(nnc2Cn2cccc2)C1` (stereo not given), the “Percent Effect” value is -19.79%. Take `Cc1nc(CN2C(=O)C[C@@H]3[C@@H]2CCN3CC2CCOCC2)cs1.O=C(O)C(F)(F)F`: the “Percent Effect” value is 145.4%. For the compound `CNc1cc(C2CCCN2Cc2ccccc2C(=O)O)ccn1` (stereo not given), the “Percent Effect” value is -9.621%. For `CN(Cc1nc2c(cnn2C)c(=O)[nH]1)Cc1ccco1`, the “Percent Effect” value amounted to 90.92%. As to `CN(C(=O)CNCCn1cccn1)C1(C#N)CCCCC1`, the “Percent Effect” value is listed as -7.323%. In the case of `CCc1cnc(N2C[C@H]3C[C@H](C(=O)N4CCOCC4)[C@@H](C2)O3)nc1.O=C(O)C(F)(F)F` it was 104.4%; in that of `O=C(NCc1cn2c(n1)CN(Cc1ccncc1)CC2)C1CCC1.O=C(O)C(F)(F)F.O=C(O)C(F)(F)F`, -6.264%; in that of `CCN(Cc1nc(COC)no1)Cc1ccccc1OCC(=O)O`, 10.36%. Next, `CS(=O)(=O)N1C[C@@H]2COC[C@@H](CC(=O)N3CCCO3)[C@@H]2C1`: -9.708%; `Cc1nnn2c1COC(CNCc1ccccn1)C2.O=C(O)C(F)(F)F` (stereo not given): -4.028%.

Regarding `COc1cccc(OC)c1C(=O)N1C[C@@H](CN(C)C)[C@@H](CO)C1`, the “Percent Effect” value was -5.352%. In the case of `COc1cccc(CN(C)Cc2nc3c(cnn3C)c(=O)[nH]2)c1OC`, the “Percent Effect” value is recorded as 14.32%. In the case of `CC(Cn1cccn1)C(=O)N1CCC(Nc2cccnn2)CC1` (stereo not given), the “Percent Effect” value turned out to be -6.529%. On to `CN(C)CCCNC(=O)c1ccccc1NC(=O)c1ccccc1Cl`, for which the “Percent Effect” value is listed as 105.1%. For `Cc1nc(C)c(CN2CCC(N(C)Cc3noc(C4CC4)n3)C2)s1` (stereo not given), the “Percent Effect” value came out at 84.99%. As for `COc1ccc(F)c(CN2CCCC(O)(CNC3CCCCC3)C2=O)c1` (stereo not given), the “Percent Effect” value is -6.817%. Regarding `CN1CCCC(CNC(=O)N2CCN(Cc3ccon3)CC2)C1` (stereo not given), the “Percent Effect” value is -11.04%. Next, `Cc1ccccc1C1CCN(CCn2cc(-c3cccc(O)c3)nn2)C1` (stereo not given): -0.06043%. Regarding `Cc1nnc(C(C)Nc2cccc(COCCc3ccccc3)c2)o1` (stereo not given), the “Percent Effect” value is listed as -2.129%. As for `CN(C)S(=O)(=O)c1ccc(CN2CCCC2c2ccccc2)o1` (stereo not given), the “Percent Effect” value is on record as 8.974%. As to `N#Cc1cccnc1N1CCCC(CO)(CCOc2ccccc2)C1` (stereo not given), the “Percent Effect” value is 0.3876%.

Consider `CC(NCc1cnc(C2CCC2)s1)c1ccc(-n2cncn2)cc1` (stereo not given), for which the “Percent Effect” value came to -68.33%.

As to `COc1cccc2c1ccn2CCC(=O)NCCCC(=O)O`, the “Percent Effect” value came out at 22.13%. On to `COc1ccc(C[C@H]2CN(c3cc(OC)ncn3)CC[C@@H]2OC)cc1.O=C(O)C(F)(F)F`, for which the “Percent Effect” value is -9.694%. In the case of `Fc1ccc(OCCCN2CC(n3cccn3)C2)cc1` it was 3.105%; in that of `Cc1cc(-c2cncnc2)nc(C2CCCN2S(C)(=O)=O)n1` (stereo not given), 120.6%; in that of `COCC(=O)N1CCCn2c(CN3CCCCC3)nnc2C1.O=C(O)C(F)(F)F`, -12.43%.

On to `Cc1ncc(CNC(CCO)C2CCCCC2)s1` (stereo not given), for which the “Percent Effect” value is -8.339%. Take `CN(Cc1ccc2nsnc2c1)CC1(O)CNCCOC1` (stereo not given): the “Percent Effect” value was -20.02%. Take `CCNc1nc2c(s1)C(=O)CN(C(=O)NCc1ccccc1)C2`: the “Percent Effect” value is on record as 105.7%. For the compound `CN1CC[C@H](c2nnc(-c3cncn3C)o2)C1`, the “Percent Effect” value is given as -6.33%. As for `CN(Cc1n[nH]c(=O)n1Cc1cccs1)S(C)(=O)=O`, the “Percent Effect” value is given as 2.826%. For `CCS(=O)(=O)NCCNC(=O)c1cnc(-c2ccccc2)nc1`, the “Percent Effect” value was 1.605%. With `CNC(=O)c1sc(C2CCCC2)nc1C`, the “Percent Effect” value was 1.771%. `CC(C)(C)c1cc(NC(=O)CN2CCCC2Cn2cccn2)on1` (stereo not given): the “Percent Effect” value is 83.96%.

In the case of `CC(C)[C@H]1CN(CC2CCC2)C[C@@H]1NC(=O)c1ccc(=O)[nH]c1`, the “Percent Effect” value is given as 7.651%.

For the compound `N#Cc1ccc(-c2nnc(CSCCN3CCOCC3)o2)cc1`, the “Percent Effect” value is listed as -12.22%. For the compound `COc1ccc(CC2CCCN2CCCC#N)cc1` (stereo not given), the “Percent Effect” value is 3.146%.

For the compound `Cc1nnc(CN(Cc2ccc(Cl)c(Cl)c2)C(C)C)o1`, the “Percent Effect” value is reported as 6.742%.

With `COC[C@@]12CCO[C@@H]1CCN(Cc1ccc(C)s1)C2.O=C(O)C(F)(F)F`, the “Percent Effect” value is -10.75%. For `Cn1ccnc1-c1cn(CCCc2nnc(N)s2)nn1`, the “Percent Effect” value came to 101%. Regarding `CCc1nc(Cn2cncc(Br)c2=O)no1`, the “Percent Effect” value is recorded as 3.979%. In the case of `CC(C)C(C(=O)N(C)C)c1cccc(Cl)c1` (stereo not given), the “Percent Effect” value was -9.046%. On to `Cc1nonc1OCCNc1ncnc2sc3c(c12)CCNC3`, for which the “Percent Effect” value is -7.187%. In the case of `CN(C)CCOCc1cncc2c1CCN(C(=O)c1cscn1)C2`, the “Percent Effect” value worked out at 84.03%. In the case of `CN1CCCC2(CCN(C(=O)Cc3cc4c(cc3Cl)OCCO4)C2)C1=O` (stereo not given) it was -11.77%. As to `COc1ccc(C#N)cc1CSCCN1CCOCC1`, the “Percent Effect” value amounted to -1.196%.

Turning to `CN(C)c1ncccc1CNC(=O)N1CCCC1c1ccsc1` (stereo not given), the “Percent Effect” value is -3.064%. On to `Cc1c(F)cccc1S(=O)(=O)N(C)CC(C)O` (stereo not given), for which the “Percent Effect” value was 10.31%. In the case of `CCn1nc(C)c(CN2CCCC(c3ccc(C(=O)O)cc3)C2)c1C` (stereo not given) it was 3.316%; in that of `O=C(CN1CCN(c2ccc3nncn3n2)CC1)NC1CCCC1`, 0.9347%; in that of `CCOC1CCN(C(=O)c2ccc(-n3ncc(C#N)c3N)cc2)CC1`, -10.17%. Regarding `O=C(NCCN1CCCCC1)c1scnc1Cl`, the “Percent Effect” value is given as 1.584%.

For `O=C(CN1CCOC1=O)N1CCc2nnc(-c3ccccc3)n2CC1`, the “Percent Effect” value is listed as 3.396%.

In the case of `CC(C(=O)N(C)Cc1noc(C2CCC2)n1)N1CCc2ccccc2C1` (stereo not given), the “Percent Effect” value is listed as 96.98%. On to `O=C(C1CCOCC1)N1C[C@@H]2[C@@H](C1)OCC(=O)N2Cc1ccncc1.O=C(O)C(F)(F)F`, for which the “Percent Effect” value is -1.521%. For `O[C@H]1CN(CCCOc2ccccc2F)CC[C@@]12CCCO2`, the “Percent Effect” value was 134.4%. Regarding `Cc1nc(C)c(S(=O)(=O)NC(=O)c2cccs2)s1`, the “Percent Effect” value stood at 102.2%. On to `Cc1ccc(C(=O)NC2CCN(C(C)C)C2)c(=O)[nH]1` (stereo not given), for which the “Percent Effect” value is reported as 89.09%. In the case of `CC(C)N(C)C(=O)C1CSCN1S(=O)(=O)c1ccccc1F` (stereo not given) it was 0.8894%; in that of `COCCc1noc(CN2CCCCC2Cn2cccn2)n1` (stereo not given), 100.4%; in that of `O=C(NCc1ccco1)[C@H]1C[C@H]2OCC[C@H]2N(C(=O)c2ccncc2)C1.O=C(O)C(F)(F)F`, -2.028%.

For the compound `O=C(c1ccsc1)N1CCC2(CC1)CCN(S(=O)(=O)C1CC1)CC2`, the “Percent Effect” value is recorded as 99.84%.

Consider `CCCN(C)C(=O)Nc1ccc(C(=O)NCCC(=O)OC)cc1`, for which the “Percent Effect” value is 0.9295%. Take `CSc1nnc(C2CCN(C(=O)N3CCCC3)CC2)n1C`: the “Percent Effect” value came out at 86.99%. Turning to `Nc1nc2c(c(NCc3nccs3)n1)CCN(CC1CCCC1)CC2`, the “Percent Effect” value stood at 99.65%. Next, `N#Cc1ccc(CCC(=O)N2CCCC(n3cncn3)C2)cc1` (stereo not given): 122.1%; `CS(=O)(=O)N1CCOC(CNC(=O)c2cccc(C#N)c2)C1` (stereo not given): -22.73%; `CC(C)c1nc(CNc2ccc(CCO)cc2)cs1`: -6.765%. With `CN1CCN(Cc2cnn(-c3ccc(F)cc3)c2)[C@H]2CS(=O)(=O)C[C@H]21`, the “Percent Effect” value is given as -6.219%. Regarding `CCn1nc(C)cc1C(=O)Nc1cc(F)ccc1OCC1CCCO1` (stereo not given), the “Percent Effect” value is -4.642%. Regarding `c1nnc(Nc2cncc(C3CCCN3CC3CC3)n2)s1` (stereo not given), the “Percent Effect” value is 143.4%. In the case of `CC(OCC(F)(F)F)C(=O)NCCN(C)C` (stereo not given), the “Percent Effect” value is on record as -5.396%. In the case of `COc1ccc(CN2CCC3(CC2)CC(CC(=O)NC(C)C)CO3)cc1.O=C(O)C(F)(F)F` (stereo not given) it was 102.4%; in that of `NCCn1cc(C(=O)NCc2ccccc2Cn2cccn2)nn1`, -26.32%; in that of `COc1cn(-c2ccccc2)nc1C(=O)NCCCN1CCCC(C)C1` (stereo not given), 0.4079%. Take `CCCn1ccnc1-c1nccn1CCn1cnnc1`: the “Percent Effect” value is reported as 87.43%. For `COc1cccc(-c2c[nH]c(C3CCCN3)n2)c1.Cl.Cl` (stereo not given), the “Percent Effect” value is on record as -13.27%. As to `CCc1nnc(C2Cc3ccccc3CN2Cc2nc(C3CC3)no2)o1` (stereo not given), the “Percent Effect” value was -3.635%. As for `CN(Cc1cccnc1)Cc1cncc2c1CCN(c1ccccn1)C2.Cl.Cl.Cl`, the “Percent Effect” value is 98.43%. With `CC(C)(C)c1noc(CN2CCCN(Cc3cccs3)CC2)n1`, the “Percent Effect” value is on record as 1.032%.

Regarding `Cc1ocnc1CNC(=O)Nc1ccc(N2CCOC(C)C2)cc1` (stereo not given), the “Percent Effect” value came to 105.8%.

`O=S(=O)(C1CC1)N1CCO[C@@H]2CN(Cc3ccco3)C[C@@H]2C1`: the “Percent Effect” value was 3.474%.

For the compound `CC(=O)c1cc2ncc(C(=O)NC3CCCCC3)cc2[nH]1`, the “Percent Effect” value is given as 114.6%. In the case of `Cc1c(Br)cccc1C(=O)NCc1cnn(C)c1`, the “Percent Effect” value is listed as -14.4%. With `Cc1csc(-c2cccc(NC(=O)N3CCOCC3)c2)n1`, the “Percent Effect” value is -7.869%.

Regarding `CN1CCN(C2CCN(CCOc3cccc(Cl)c3)CC2)C1=O`, the “Percent Effect” value is given as 94.86%. On to `Cc1nn(-c2ccccc2)c(C)c1CC(=O)NC1CC(=O)N(C)C1` (stereo not given), for which the “Percent Effect” value is recorded as 10.3%. In the case of `CCc1nc(CSc2nnc(N)n2C2CC2)no1`, the “Percent Effect” value is 6.66%.

`CC(C)N(C)S(=O)(=O)N(C)Cc1cnn(C)c1`: the “Percent Effect” value is on record as -10.04%.
